# Screening data: PubChem, National Center for Advancing Translational Sciences (NCATS)
# SMN2 splice enh: enhancers of SMN2 splice variant expression. HEK293 SMN2-luciferase splicing reporter, luminescence, 30-36 h. Potency, µM (doses to about 46.1 µM), for inactives: at the top dose activity change, positive = activation, most hits filed as activators. hit rate 2.8% among 210,000. AID 1458; also: % of control where 0% means no effect; nearly all actives have a fitted effect of over 55% in size
#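 qHTS luciferase splicing reporter: luminescence rises when SMN2 exon 7 is included in transfected HEK293 cells. Compound exposure lasted 30-36 h at 37C, with 4.5 mM final sodium butyrate as control, followed by a ONE-Glo read.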
# NPC1 prom act: activators of NPC1 promoter; Huh7 NPC1 promoter luciferase reporter, 24 h; AID 485313; Potency, µM (titrated, usually from 9.22 µM), inactives show at the highest dose activation, actives largely listed as activators; hit rate 2.4% among 320,000; also: % of control where 0% means no effect; nearly all actives have a fitted effect of over 60% in size
#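 Luminescence read-out of NPC1 promoter-driven luciferase in stably transfected Huh7 cells; compounds delivered in DMSO and left 24 h at 37C, 5% CO2, qHTS titration format.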
# Rab9 prom act: activators of Rab9 promoter; hit rate 2.8% among 320,000; AID 485297; Huh7 Rab9 promoter-luciferase reporter, luminescence, 24 h; Potency, µM (doses to about 9.22 µM), for the others: at the top dose activation, negative = inhibition, most hits filed as activators; also: % of control where 0% means no effect; nearly all actives have a fitted effect of over 60% in size
#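 Rab9 promoter-driven luciferase in stably transfected Huh7 cells; 1500 cells/well rested 2 h, exposed to compound in DMSO for 24 h at 37 °C, 5% CO2. Luminescence read 10 min after adding luciferase reagent at ambient temperature.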
# ELG1 genotoxic: genotoxicity induction in ELG1-luciferase HEK293T cells; hit rate 1.3% among 330,000; HEK293T ELG1-luciferase reporter, luminescence, 16 h; Potency, µM (series often up to 46 µM), inactives show at the top dose activity change, positive = activation, most hits filed as activators; also: % of control where 0% means no effect; nearly all actives have a fitted effect of over 60% in size
#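 After overnight (16 hr) compound treatment at 37 °C, ELG1-luciferase HEK293T cells were lysed with ONE-Glo; luminescence quantified 30 min later at room temperature.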
# FLuc modulator: firefly luciferase modulation, counter-screen for miR-21 project; purified FLuc, Km substrates, luminescence inhibition; Potency, µM (doses to about 57.5 µM), for the others: top-dose activity change, negative = inhibition, usual class: inhibitors; hit rate 6.9% among 360,000; AID 588342;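 also: plate controls were vehicle for no effect and reference inhibitor for full effect; nearly all actives have a fitted effect of over 55% in size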
# Target sequence (P08659 whole entry, looked up): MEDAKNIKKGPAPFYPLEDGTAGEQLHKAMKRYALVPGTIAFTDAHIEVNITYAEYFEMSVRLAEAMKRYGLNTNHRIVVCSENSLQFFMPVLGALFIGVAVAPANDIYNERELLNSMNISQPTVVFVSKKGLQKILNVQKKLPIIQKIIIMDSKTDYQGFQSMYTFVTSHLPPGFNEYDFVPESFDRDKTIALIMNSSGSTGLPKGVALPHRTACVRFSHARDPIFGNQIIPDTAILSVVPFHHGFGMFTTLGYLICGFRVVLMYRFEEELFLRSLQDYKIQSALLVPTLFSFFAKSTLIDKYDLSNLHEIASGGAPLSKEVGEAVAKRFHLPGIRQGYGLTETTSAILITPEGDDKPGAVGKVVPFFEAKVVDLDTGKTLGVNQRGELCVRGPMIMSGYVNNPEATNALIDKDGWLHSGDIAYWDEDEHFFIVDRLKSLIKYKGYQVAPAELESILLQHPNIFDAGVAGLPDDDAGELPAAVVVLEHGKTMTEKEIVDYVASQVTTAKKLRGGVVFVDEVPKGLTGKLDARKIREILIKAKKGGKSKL
#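 Purified P. pyralis luciferase, 10 nM final, with Km-level 10 uM D-luciferin and 10 uM ATP in 50 mM Tris acetate pH 7.5, 10 mM Mg acetate, 0.01% Tween-20, 0.05% BSA; 6-point qHTS titration about 60 µM downward; luminescence read.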
# ELG1 repair inh: inhibitors of ELG1-dependent DNA repair in HEK293T cells; HEK293T ELG1-luciferase reporter, luminescence, 16 h; DNA damage induced by 5-fluorouridine; Potency, µM (highest dose often 46.1 µM), for inactives: at the highest dose activity change, negative = inhibition, actives largely listed as inhibitors; hit rate 2.3% among 330,000; also: % is scaled to controls: 0 for no effect and ±100 for the full control effect; nearly all actives have a fitted effect of over 55% in size
#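 In this reporter screen, reduction of luminescence relative to DMSO vehicle indicated activity. Compounds and 5-fluorouridine were added together to 2,000 cells per well, incubated for 16 hr at 37 °C, then developed with ONE-Glo.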
# * marks the source's active call; other numbers are inactive results; ? = inconclusive; · = no result shown; [ ] = remark or other dose. This is a sample that favours compounds with a hit; in the whole collection about 9.3% have one here. Calls follow the shape of the dose curve; as a rule, active = well fitted curve in the direction sought with a large enough effect; inconclusive = small, poorly fitted or top-dose-only effect, or another doubt; inactive = no such curve, though single readings can be large; an effect the other way counts as inactive or inconclusive. Potency is read from the fitted curve at half-maximal effect.
SMILES,SMN2 splice enh,NPC1 prom act,Rab9 prom act,ELG1 genotoxic,FLuc modulator,ELG1 repair inh
O=c1c2c3c(sc2nc2n1CCCCC2)CCCC3,?,?,?,23.1µM*,19µM*,?
COC(=O)COc1ccccc1C(=O)Nc1ccc(OC)cc1,-4.3%,-2.0%,0.7%,1.0%,?,11.4%
Cc1cc2c(C)nc(-c3ccccc3)nc2o1,28.2µM*,?,?,16.4µM*,19µM*,?
CC(=O)c1ccc(OCc2cc(C(=O)N3CCN(c4ccccc4)CC3C)no2)cc1 (stereo unspecified),·,1.58µM*,1.26µM*,?,8.49µM*,?
O=C(CCNC(=O)c1ccc(Br)cc1)NCc1ccncc1,·,-0.8%,0.4%,-4.3%,0.1%,10.7%
COc1ccc(C2CC2C(=O)c2ccccn2)cc1 (stereo unspecified),11.6%,?,?,6.0%,16.9µM*,?
CCCNC(=O)c1ccc(-c2nc3ccccc3s2)s1,2.82µM*,?,0.708µM*,0.206µM*,0.338µM*,?
CC(C)c1ccc(NC(=O)CN2CCN(C(=O)C3CCCO3)CC2)cc1 (stereo unspecified),·,1.9%,-8.0%,5.4%,4.5%,-2.5%
CCOC(=O)c1cnc(SCC(=O)c2ccccc2)nc1N,12.6µM*,3.16µM*,1.58µM*,20.6µM*,2.13µM*,?
CC(=O)Nc1ccc(C23CC4CC(CC(C4)C2)C3)cc1,·,?,2.5%,9.3%,15.1µM*,?
CCOC(=O)c1c(NC(=O)c2ccco2)sc(C(=O)N2CCCC2)c1C,24.2%,1.7%,-1.5%,-5.6%,-0.5%,?
COc1ccc(OCc2cc(C(=O)NCC(C)(C)N3CCOCC3)no2)c(Cl)c1,·,3.7%,17.2%,-3.0%,?,15.0%
O=c1c2ccccc2c(/C=N/c2nnc(Cc3ccccc3)s2)c(O)n1-c1ccc(Cl)cn1,-0.3%,-4.2%,1.8%,-1.2%,1.9µM*,7.3%
CCOc1ccc(-c2cc(-c3nc(-c4ccc(OC)c(OC)c4)no3)[nH]n2)cc1,·,·,·,·,19µM*,·
C=CCn1c(SCC(=O)Nc2cc(OC)c(NC(=O)c3ccco3)cc2OC)nnc1-c1ccncc1,-14.7%,-2.3%,3.5%,-4.0%,5.7%,23.1µM*
COc1ccc(C(=O)NCC(c2ccccc2)N2CCCC2)cc1S(=O)(=O)N1CCOCC1 (stereo unspecified),·,-0.3%,-0.9%,7.2%,1.0%,9.5%
COc1ccc(C(=O)/C=C\N2CCOCC2)cc1,·,13.6%,15.1%,?,23.9µM*,?
Cn1cc(-c2nnc(-c3ccccc3)o2)c2ccccc21,2.51µM*,2.51µM*,2.24µM*,?,0.675µM*,?
O=C(COC(=O)c1n[nH]c2ccccc12)c1cc(F)ccc1F,-19.8%,-1.0%,2.0%,-0.8%,?,5.4%
COc1ccc(CNC(=O)CCc2nc3cccnc3n2Cc2ccccc2)cc1,2.1%,·,·,·,-6.9%,·
CCOC(=O)c1sc(NC(=O)c2cccnc2)nc1C,-1.9%,16.2%,25.0%,?,15.1µM*,?
CCn1cc(C(=O)N2CCN(c3ccccc3F)CC2)c(=O)c2cc(S(=O)(=O)N(C)C3CCCCC3)ccc21,3.7%,·,·,·,?,·
COc1cccc(-c2cc(C(F)(F)F)n3ncc(C(=O)N4CCc5ccccc5C4)c3n2)c1,-0.5%,-11.9%,-9.7%,-7.4%,2.4%,20.6µM*
COc1ccc(NC(=O)C2CCC2)cc1S(=O)(=O)N1CCOCC1,·,-1.6%,-3.2%,-1.1%,2.8%,15.2%
Cn1c(=O)c2c(nc(CN3CCN(c4ccccc4)CC3)n2Cc2c(F)cccc2Cl)n(C)c1=O,-20.7%,-4.9%,1.7%,-6.3%,1.3%,10µM*
SMILES,SMN2 splice enh,NPC1 prom act,Rab9 prom act,ELG1 genotoxic,FLuc modulator,ELG1 repair inh
O=C(N/N=C/c1ccc[nH]1)c1cc(-c2cccs2)nc2ccccc12,1.0%,-5.1%,-1.3%,-15.1%,15.1µM*,?
O=C(Nc1ccc(Cl)cc1)OCc1cn(-c2ccc(Cl)cc2)nn1,10.2%,0.2%,9.2%,2.6%,?,?
CCOc1ccc(OCc2cccc(C(=O)N3CCOCC3)c2)cc1,0.355µM*,0.0891µM*,0.0891µM*,0.13µM*,0.301µM*,?
O=C(CCCOc1ccccc1)Nc1ccc(S(=O)(=O)Nc2ccccn2)cc1,-3.5%,-2.3%,-4.9%,0.4%,-8.8%,-12.9%
CCc1ccc(/C(C)=N/NC(=O)c2ccccn2)cc1,16.8%,11.8%,0.5%,5.3%,?,?
N/C(=N\OC(=O)c1cc(-c2ccccc2)nc2ccccc12)c1ccc(Cl)cc1,-6.6%,-3.8%,-1.4%,-1.7%,?,11.4%
CC(CNC(=O)c1csc2c1CCCCC2)c1ccccc1 (stereo unspecified),11.2µM*,·,·,·,15.1µM*,·
CCc1ccc(-c2nc(SCC(=O)NC3CC3)n[nH]2)cc1,·,-2.4%,15.1%,?,13.5µM*,?
O=c1c2c(-c3ccccc3)csc2ncn1/N=C/c1c2ccccc2cc2ccccc12,-14.6%,-0.6%,2.7%,-16.5%,-0.8%,?
C#Cc1cccc(NC(=O)c2ccc(Cl)cc2Cl)c1,·,1.78µM*,1.12µM*,16.4µM*,2.69µM*,?
COc1ccc(/C=N\NC(=O)C2=NNC(=O)C2C)cc1 (stereo unspecified),7.3%,?,?,?,6.01µM*,?
C#CC(C)(CC)NC(=O)Cn1nnc(-c2ccc(OCc3ccccc3Cl)cc2)n1 (stereo unspecified),-19.4%,·,·,·,-18.5%,·
CCOC(=O)COC(=O)c1ccc(O)cc1,-0.9%,-2.1%,-4.1%,8.9%,-15.9%,5.1%
Cc1ccccc1C(=O)NCCCc1ccccc1,12.6µM*,24.4%,29.3%,10.8%,?,?
C/C=C(\C)C(=O)OC1[C@@H]2C=C3C4CC(=O)OC(c5ccoc5)[C@]4(C)CCC3[C@@](C)(C2=O)C(C(O)C(=O)OC)C1(C)C (stereo partly specified),-12.5%,·,·,·,·,·
CC(=O)N[C@@H](Cc1ccc(O)cc1)C(=O)N[C@H](C(=O)N[C@@H](C)C(=O)N[C@H](C#N)CC(=O)O)C(C)C,·,-1.4%,2.5%,·,0.8%,·
CC(=O)c1ccc(NC2OC(C)C(O)C(O)C2O)cc1 (stereo unspecified),?,0.6%,-5.2%,6.8%,0.0%,10.0%
Cc1cc(C)n2nc(SCC(=O)N(CCC#N)c3ccc(F)cc3)nc2n1,·,-2.5%,1.6%,-2.7%,1.8%,8.8%
CN(CCCC(=O)NCCc1ccccc1)S(=O)(=O)c1ccc([N+](=O)[O-])cc1,·,-2.8%,2.9%,3.1%,1.9%,-14.1%
O=C(CCn1c(=S)oc2ccccc21)Nc1ccccc1Br,·,0.5%,-13.0%,0.8%,-1.3%,-4.6%
Cc1ccc(-n2nnnc2SCC(=O)Nc2ccc(N3CCN(C)CC3)cc2)c(C)c1,·,6.3%,-10.9%,-1.4%,-2.2%,12.6%
CCOc1ccccc1N1CC(c2nc3ccccc3n2CCCOc2ccccc2OC)CC1=O (stereo unspecified),22.6%,·,·,·,16.9µM*,·
CS(=O)(=O)N1CCC(N2CCN(Cc3ccc(F)cc3)C(=O)C2=O)CC1,·,·,·,·,2.1%,·
Cc1ccccc1-c1noc(-c2cc(-c3ccc(F)cc3)n[nH]2)n1,·,·,·,·,5.6%,·
